We go through twelve compounds from PubChem BioAssay (NCATS).

One assay deals with HB3. The experiment in a line: qHTS profiling for inhibitors of Plasmodium falciparum proliferation (AID 504749). The following applies: P. falciparum in erythrocytes, SYBR Green DNA, 72 h; series mostly up to 28.7 µM. An outline of the steps: (§1)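 In a 72 h erythrocytic culture (37 C, humidified, 5% CO2) at 2.5% hematocrit and 0.3% starting parasitemia, compounds were tested; SYBR Green I in detergent lysis buffer stained parasite DNA overnight.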
In general terms: Quantitative high-throughput screening tests each substance at several concentrations.

A further assay relates to ICS. The description is as above. The following applies: P. falciparum in erythrocytes, SYBR Green DNA, 72 h; series mostly up to 28.7 µM. An outline of the steps: as §1
For another assay, the system named is N140. The description is as above. The following applies: P. falciparum in erythrocytes, SYBR Green DNA, 72 h; series mostly up to 28.7 µM. An outline of the steps:
as §1

In another assay the test system is P93_24. Described as above. Particulars: P. falciparum in erythrocytes, SYBR Green DNA, 72 h; series mostly up to 28.7 µM. An outline of the steps: as §1
Another assay relates to P94_40. The assay is described as above. Particulars: P. falciparum in erythrocytes, SYBR Green DNA, 72 h; series mostly up to 28.7 µM. An outline of the steps:
as §1

Another assay relates to PAD. The description is as above. Particulars: P. falciparum in erythrocytes, SYBR Green DNA, 72 h; series mostly up to 28.7 µM. An outline of the steps:
as §1

In a further assay the test system is PC15. The assay is described as above. The following applies: P. falciparum in erythrocytes, SYBR Green DNA, 72 h; series mostly up to 28.7 µM. An outline of the steps:
as §1

The subject of a further assay is PC26. The description is as above. Particulars: P. falciparum in erythrocytes, SYBR Green DNA, 72 h; series mostly up to 28.7 µM. An outline of the steps:
as §1

The next assay deals with SC27B. The assay is described as above. The following applies: P. falciparum in erythrocytes, SYBR Green DNA, 72 h; series mostly up to 28.7 µM. An outline of the steps: as §1
For a further assay, the system named is TAB109. The assay is described as above. Particulars: P. falciparum in erythrocytes, SYBR Green DNA, 72 h; series mostly up to 28.7 µM. An outline of the steps: as §1
A further assay concerns TAB113. The description is as above. Particulars: P. falciparum in erythrocytes, SYBR Green DNA, 72 h; series mostly up to 28.7 µM. An outline of the steps:
as §1

In the next assay the test system is TAB165. The description is as above. Particulars: P. falciparum in erythrocytes, SYBR Green DNA, 72 h; series mostly up to 28.7 µM. An outline of the steps: as §1
The next assay relates to W2. The assay is described as above. The following applies: P. falciparum in erythrocytes, SYBR Green DNA, 72 h; series mostly up to 28.7 µM. An outline of the steps: as §1
The next assay concerns CRL-7250. The experiment in a line: Cytotoxic Profiling of Annotated Libraries Using Quantitative High-Throughput Screening (AID 1296008). For max response: % is set by controls: 0 for no effect and ±100 for the full control effect. Particulars: Five cell lines viability, CellTiter-Glo ATP luminescence, 48-72 h; max response: hits give low values. The method in brief: (§2)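 Cytotoxicity was measured as CellTiter-Glo ATP luminescence, read after 10 min at room temperature. Compound treatment of the cells lasted 48 or 72 hr at 37 degrees Celsius in a qHTS format.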
(In general: ATP-based viability assays read luminescence as a measure of living cells.)

Another assay concerns HaCat. The description is as above. The following applies: Five cell lines viability, CellTiter-Glo ATP luminescence, 48-72 h; max response: hits give low values. An outline of the steps: as §2
In the next assay the test system is KB-3-1. Described as above. Particulars: Five cell lines viability, CellTiter-Glo ATP luminescence, 48-72 h; max response: hits give low values. An outline of the steps:
as §2

In a further assay the test system is NIH3T3. The assay is described as above. The following applies: Five cell lines viability, CellTiter-Glo ATP luminescence, 48-72 h; max response: hits give low values. The method in brief: as §2
The next assay relates to JCK. The assay is described as follows: qHTS profiling for inhibitors of Plasmodium falciparum proliferation (AID 504749). The following applies: P. falciparum in erythrocytes, SYBR Green DNA, 72 h; series mostly up to 28.7 µM. An outline of the steps: as §1
A further assay deals with PC49. The assay is described as above. Particulars: P. falciparum in erythrocytes, SYBR Green DNA, 72 h; series mostly up to 28.7 µM. An outline of the steps:
as §1

The next assay has as its system HEK293. The assay is described as follows: Cytotoxic Profiling of Annotated Libraries Using Quantitative High-Throughput Screening (AID 1296008). For max response: % is set by controls: 0 for no effect and ±100 for the full control effect. The following applies: Five cell lines viability, CellTiter-Glo ATP luminescence, 48-72 h; max response: hits give low values. The method in brief:
as §2

Several values for one entry are separate records, joined by “and”; a condition that tells them apart may be missing. Equal values may be shown once. Records with an inconclusive call do not appear. A structure can be active in one record and inactive in another. Unmarked numbers belong to inactive results. Activity calls are given as the source filed them. Calls come from the whole dose curve; as a rule, active = well fitted inhibition curve with a large enough effect; inconclusive = small, poorly fitted or top-dose-only effect; inactive = flat fitted curve, though single readings scatter.
Note: nearly all actives have a fitted effect of over 60% in size.
Potency is the fitted concentration of half-maximal effect.

In the case of `OCCN1CCN(CCCN2c3ccccc3Sc3ccc(C(F)(F)F)cc32)CC1`, the Potency was 11.2 µM (active) in the assay on HB3; 1.58 µM (active) in the assay on ICS; 7.08 µM (active) in the assay with N140; 6.31 µM (active) in the assay on P93_24; 11.2 µM (active) in the assay on P94_40; 7.94 µM (active) with PAD. Also, the Potency in the assay on PC15 is 11.2 µM (active); in the assay on PC26, 6.75 µM (active); in the assay on SC27B, 8.91 µM (active); in the assay with TAB109 it was 7.08 µM (active); in the assay on TAB113, 8.91 µM (active); in the assay with TAB165, 12.6 µM (active). For the same compound, the Potency is 1.51 µM (active) in the assay with W2, 20.6 µM (active) in the assay on KB-3-1 and 13.2 µM (active) in the assay with NIH3T3. For the same compound, the max response is 1.65% with CRL-7250; -28.3% and -6.1% in the assay with HaCat.

Take `CC(C)C(=O)Nc1ccc([N+](=O)[O-])c(C(F)(F)F)c1`: the Potency entry in the assay with HB3, in the assay with ICS, in the assay with JCK, with N140, with P93_24 and in the assay with P94_40 was “inactive” each time. The Potency result with PAD, with PC15, in the assay on PC26, in the assay on PC49, in the assay with SC27B and in the assay with TAB109 was “inactive” in each case. Besides, the Potency entry with TAB113, with TAB165 and in the assay on W2 was “inactive” in each case. In addition, the max response in the assay on CRL-7250 was -19.8%; with KB-3-1, -17.3% and -13.1%; in the assay with NIH3T3, -15.1%. Moreover, the outcome in the assay on HaCat and with NIH3T3 was inactive.

Consider `Clc1ccc2c(c1)C(N1CCNCC1)=Nc1ccccc1O2`, for which the Potency result with JCK, with PC26 and with PC49 was “inactive” in each case. Besides, the Potency in the assay with W2 was 5.36 µM (active); in the assay with HEK293 it was 20.6 µM (active). Moreover, the max response was -6.06% and -6.64% and -8.49% in the assay with CRL-7250; 6.74% and 1.6% in the assay on KB-3-1; 4.64% and 1.82% and -2.71% in the assay with NIH3T3. In the assay on HaCat, the compound was classed as inactive.

On to `CN(C)C(=O)C(CCN1CCC(O)(c2ccc(Cl)cc2)CC1)(c1ccccc1)c1ccccc1`, for which the max response with CRL-7250 is -63.2%. Besides, the Potency with HEK293 was 13.2 µM (active) and 10.6 µM (active); with KB-3-1, 20.9 µM (active).

For `CNCCCC12CCC(c3ccccc31)c1ccccc12`, the Potency entry with HB3, in the assay on JCK, with N140, with PAD, with PC49 and in the assay with SC27B was “inactive” in each case. For the same compound, the Potency entry in the assay on TAB109 and in the assay with TAB113 was “inactive” each time. For the same compound, the Potency is 6.01 µM (active) in the assay with W2; 11.9 µM (active) and 16.6 µM (active) with HEK293. The max response in the assay on HaCat is -20.8% and 4.86%; in the assay on KB-3-1, 3.46%.

As for `C[C@@H]1CC(=O)NN=C1c1ccc(NN=C(C#N)C#N)cc1`, the compound was called inactive in the assay on CRL-7250. Moreover, in the assay with HaCat, the Potency was 18.7 µM (active); the max response was -5.36% and -8.18%. The max response in the assay on KB-3-1 is -4.37%.

`CC[C@@]1(O)C(=O)OCc2c1cc1n(c2=O)Cc2cc3c(CN(C)C)c(O)ccc3nc2-1`: the Potency is 7.94 µM (active) in the assay on ICS; 4.47 µM (active) in the assay with P93_24; 2.82 µM (active) with P94_40; 6.31 µM (active) in the assay on TAB109; 4.47 µM (active) in the assay with TAB113; 3.55 µM (active) in the assay on TAB165. In addition, the Potency was 5.36 µM (active) in the assay with W2; 7.5 µM (active) and 14.8 µM (active) and 6.51 µM (active) in the assay on CRL-7250; 372 nM (active) and 517 nM (active) with HEK293; 1.05 µM (active) and 1.46 µM (active) in the assay with HaCat; 5.9 µM (active) and 3.26 µM (active) with KB-3-1; 1.68 µM (active) and 1.32 µM (active) and 2.06 µM (active) in the assay with NIH3T3. The Potency result in the assay with PC15 and in the assay on PC49 was “inactive” throughout.

As to `CC1(CN2CCC(n3c(=O)[nH]c4ccccc43)CC2)OCc2ccccc2-n2cccc21` (configuration not stated), the Potency was 3.98 µM (active) in the assay on ICS; 12.6 µM (active) in the assay on N140; 11.2 µM (active) in the assay on P93_24; 10 µM (active) in the assay with P94_40; 8.91 µM (active) with PAD; 7.94 µM (active) with PC15. Besides, the Potency with PC26 is 12 µM (active); in the assay with SC27B it was 10 µM (active); in the assay on TAB165, 8.91 µM (active); in the assay on W2, 7.57 µM (active). Besides, the Potency result in the assay on JCK and with PC49 was “inactive” in each case. In addition, the max response is -0.873% and 0.74% in the assay with CRL-7250; -8% in the assay on HaCat; -2.15% and -10% with KB-3-1; -0.569% and -13.1% in the assay with NIH3T3. The outcome in the assay with HaCat was inactive.

In the case of `Nc1c2c(nc3ccccc13)CCCC2`, the Potency entry in the assay on JCK, with PC49, in the assay with SC27B and with TAB113 was “inactive” in each case. Further, the Potency is 12.6 µM (active) in the assay on PC15, 8.91 µM (active) in the assay with TAB109 and 26.4 µM (active) in the assay on HaCat. Further, the compound was called inactive in the assay with CRL-7250, in the assay on HaCat, with KB-3-1 and in the assay with NIH3T3.

Take `COc1ccccc1OCC(O)CN1CCN(CC(=O)Nc2c(C)cccc2C)CC1` (configuration not stated): the Potency entry in the assay on HB3, with ICS, in the assay with JCK, with N140, with P93_24 and in the assay with P94_40 was “inactive” in each case. Moreover, the Potency result in the assay on PAD, in the assay on PC15, in the assay with PC26, with PC49, in the assay with SC27B and in the assay with TAB109 was “inactive” in each case. Besides, the Potency result with TAB113, with TAB165 and in the assay with W2 was “inactive” each time. Further, the max response with HEK293 is 1.75%; with HaCat, -0.555%; with KB-3-1 it was 4.47% and -3.97%; with NIH3T3, -5.09%. In addition, the result in the assay on HEK293, in the assay with HaCat and in the assay on NIH3T3 was inactive.

For `COc1cc2c(c(OC)c1OC)-c1ccc(OC)c(=O)cc1[C@@H](NC(C)=O)CC2`, the Potency result with HB3, in the assay on ICS, with JCK, in the assay with N140, with P93_24 and in the assay on P94_40 was “inactive” in each case. The Potency entry with PAD, with PC15, in the assay with PC26, in the assay with PC49, in the assay with SC27B and in the assay on TAB109 was “inactive” throughout. The Potency result in the assay with TAB113 and in the assay with TAB165 was “inactive” throughout. The Potency in the assay on HEK293 was 0.0188 µM (active); with KB-3-1, 23.1 nM (active) and 1 nM (active). For the same compound, the max response with HEK293 is -105%; with HaCat it was -4.55% and -18.6%; in the assay on NIH3T3, -60%.

Consider `CCC1(c2ccccc2)C(=O)NCNC1=O`, for which the Potency result in the assay with HB3, in the assay with JCK, in the assay with N140, in the assay with P93_24, with P94_40 and with PAD was “inactive” in each case. The Potency entry in the assay on PC15, in the assay on PC26, with PC49, in the assay with SC27B, with TAB109 and in the assay with TAB113 was “inactive” in each case. Besides, the Potency entry in the assay with TAB165 and in the assay on W2 was “inactive” throughout.
